This is a sample that favours compounds with a hit; in the whole collection about 0.5% have one here.
AddAB inh – less growth of phage-infected E. coli with AddAB; E. coli expressing H. pylori AddAB, absorbance growth; inhibition, % at 11.9 µM; 330,000 tested, 0.29% active; in the data active = inhibition above about 12%;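 note: 0% = vehicle wells of infected cells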
Tat export inh – E. coli Tat transport inhibition; AID 488895; inhibition, % at 10 µM; 340,000 tested, 0.036% active; E. coli MC4100 TorA-mCherry Tat export, fluorescence;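 active = mean replicate inhibition at least 50% and at least half of replicates individually reaching 50%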;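 note: exported cargo escapes ClpAP degradation while cytoplasmic cargo is degraded and loses fluorescence; 0% = median of neutral control wells and 100% = median of NaSCN control wells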
E coli growth-1 – E. coli growth inhibition; Escherichia coli growth, OD600, 23 h; stronger effect = lower value; OD600 absorbance (concentration not given with the values); 330,000 tested, 0.21% active; AID 1053175;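 active = OD600 absorbance below the run mean of sample wells minus 3.6 SD, in any replicate, cut at about 0.56 in these data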
phage Ecoli inh – E. coli growth loss with phage present | growth absorbance | inhibition, % at 11.9 µM | 360,000 tested, 0.26% active | AID 651602; in the data active = inhibition above about 11%
E coli growth-2 – reduces bacterial viability in AddAB counter-screen | E. coli V3065 growth, OD600 absorbance, 18 h | inhibition, % at 11.9 µM | 330,000 tested, 0.27% active;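 active = inhibition above the campaign's mean inhibition across all tested compounds plus 3 SD, cut at about 9.9% in these data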;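 note: uninfected addAB+ strain grown without phage in ampicillin broth; 0% = DMSO wells and 100% = ciprofloxacin 0.95 µg/ml wells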
AddAB confirm – growth loss of T4-infected E. coli expressing H. pylori AddAB, confirmed. shares compounds with AddAB inh. E. coli V3065 expressing H. pylori AddAB, T4 phage, OD; T4 phage with gene 2 nonsense mutations. inhibition, % at 11.9 µM. 880 tested, 64% active;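 active = mean inhibition above a set limit taken from the earlier primary screen, cut at about 13% in these data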;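 note: higher means less bacterial growth since AddAB block lets phage replicate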
RecBCD counter – counter-screen: growth loss of RecBCD+ E. coli with mutant T4 phage; AID 488955; shares compounds with AddAB inh; inhibition, % at 11.9 µM; E. coli V66 + mutant T4 phage, OD growth; 880 tested, 73% active;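 active = mean inhibition above the mean of solvent-only control wells plus 3 SD, cut at about 4% in these data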;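 note: optical density read after an 18 h incubation at 37 °C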
bact viab count – counter-screen: bacterial growth inhibition. AID 488956. bacterial viability, absorbance (AddAB counterscreen). inhibition, % at 11.9 µM. 880 tested, 35% active. shares compounds with AddAB inh; in the data active = inhibition above about 25%
RecBCD conf – growth loss of phage-infected V66 E. coli, RecBCD confirmation screen. inhibition, % at 11.9 µM. AID 651982. 890 tested, 45% active. E. coli V66 + T4 2- phage, growth OD. shares compounds with phage Ecoli inh;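 active = mean inhibition over triplicates exceeding the hit threshold derived in the original primary screen, cut at about 11% in these data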
Ecoli viability – inhibits E. coli viability, flagging RecBCD hits as nonselective. shares compounds with phage Ecoli inh. absorbance (OD) growth. inhibition, % at 11.9 µM. 890 tested, 29% active. AID 651983; in the data active = inhibition above about 20%;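 note: E. coli strain V66 grown with compound alone and no phage infection; 0% = bacteria with DMSO vehicle only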
AddAB phage OD – growth loss of phage-infected AddAB E. coli, RecBCD counter-screen; shares compounds with phage Ecoli inh; E. coli expressing H. pylori AddAB + T4 phage, OD growth; gene 2 mutant T4, recBCD-deleted host; inhibition, % at 11.9 µM; 890 tested, 45% active;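 active = mean inhibition above the solvent-only control wells' mean plus 3 SD, cut at about 22% in these data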;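 note: higher means less bacterial growth from phage killing when AddAB is blocked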
Numbers without * were called inactive; . = no result shown; + = active, no number.

SMILES	AddAB inh	Tat export inh	E coli growth-1	phage Ecoli inh	E coli growth-2	RecBCD conf	Ecoli viability	AddAB phage OD	others
CC(C)(C)OC(=O)NCCCCC(NC(=O)c1[nH]cnc1C(=O)NC(Cc1ccccc1)C(=O)OC(C)(C)C)C(=O)OC(C)(C)C (configuration not stated)	.	.	0.73	.	.	.	.	.
CC(NC(=O)c1nc[nH]c1C(=O)NC(CCCCN)C(=O)OC(C)(C)C)C(=O)OC(C)(C)C (configuration not stated)	.	.	0.65	.	.	.	.	.
CCOC1OC(C(=O)N2CCN(Cc3ccc4c(c3)OCO4)CC2)=CC(c2ccccc2)C1CCCO (configuration not stated)	.	.	0.7	.	.	.	.	.
CCOC(=O)N1CCC(N2C(=O)c3ccccc3C2Nc2cc(C)cc(C)c2)CC1 (configuration not stated)	4	2	0.71	1	0	.	.	.
CC(C)(C)CC(=O)Nc1nnc(C(F)(F)F)s1	1	2	0.68	4	0	.	.	.
COc1cc2c(cc1NC(=S)NC(=O)C=Cc1ccc(OC)c(OC)c1)oc1ccccc12	.	.	0.74	.	.	.	.	.
CCCCC(=O)NC(c1ccc(N(C)C)cc1)c1ccc2cccnc2c1O (configuration not stated)	25*	20	.	23*	35*	13*	15	14	AddAB confirm=30*;RecBCD counter=23*;bact viab count=21
On1ccccc1=S	+	142*	.	+	76*	+	105*	+	AddAB confirm=+;RecBCD counter=+;bact viab count=98*
COc1ccc(CN2Cc3cccc4c3C(CC2=O)C(O)C(O)C4)cc1 (configuration not stated)	.	.	0.7	.	.	.	.	.
O=C(/C=C1\NC2(CCCC2)Cc2ccccc21)C(=O)N/N=C/c1ccccc1O	16*	1	.	25*	13*	19*	22*	25*	AddAB confirm=30*;RecBCD counter=25*;bact viab count=22
C#C[C@]1(OC(C)=O)CCC2C3CCC4=CC(=O)CCC4C3CC[C@@]21C (some centres not stated)	.	.	0.69	.	.	.	.	.
O=c1cnnc(N/N=C/c2ccccn2)[nH]1	53*	-23	.	42*	41*	37*	47*	47*	AddAB confirm=38*;RecBCD counter=44*;bact viab count=34*
O=C(Nc1cccc(Cl)c1)Nc1cccc(Cl)c1	5	-10	0.64	7	5	.	.	.
CCCCC(=O)NC(c1cccs1)c1cc(Cl)c2cccnc2c1O (configuration not stated)	16*	-5	0.66	17*	18*	11	11	19	AddAB confirm=21*;RecBCD counter=17*;bact viab count=16
OCCC1CC(O)C(O)[C@@]2(CCCO2)O1 (some centres not stated)	.	.	0.68	.	.	.	.	.
Oc1c(C(Nc2nc3ccccc3s2)c2ccco2)ccc2cccnc12 (configuration not stated)	19*	-7	0.66	15*	21*	8	9	16	AddAB confirm=14*;RecBCD counter=13*;bact viab count=12
CCCC(=O)NCCCCNC(=O)CCC	-2	-4	0.7	2	-3	.	.	.
Oc1ccc(CN2CCCCC2)c2cccnc12	7	1	0.68	3	4	.	.	.
Cc1cc2oc(=O)cc(CN(C)Cc3cccc(F)c3)c2cc1Cl	-1	15	0.67	0	2	.	.	.
Cc1cc(=O)n(-c2ccc(O)cc2)[nH]1	98*	-3	0.54	11	93*	.	.	.	AddAB confirm=78*;RecBCD counter=7.7*;bact viab count=46*
N#Cc1c(-c2ccccc2)ccn(Cc2cccc(Cl)c2)c1=O	21*	-4	0.69	15*	16*	6	9	15	AddAB confirm=27*;RecBCD counter=16*;bact viab count=19
